Kd data for four molecules are collected here from article PMC5540273 (PLoS ONE, 2017).

SMILES strings stand for the structures. Where only a bound is given, the exact number is not on record here.

The subject of one assay is T1, ERK2.
T1 construct: gene MAPK1

The subject of a further assay is T2, ERK8.
T2 construct: gene MAPK15
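Note: kd values determined as follow-up on hits from a single-replicate KINOMEscan panel screen.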

Consider `CS(=O)(=O)CCNCc1nc(-c2ccc3ncnc(Nc4ccc(OCc5ccccc5)c(Cl)c4)c3c2)cs1.Cl` [GW582764], for which the Kd – broadly, the concentration at which binding is half-saturated – in the assay with ERBB2 amounted to 4 nM; in the assay with ERBB4, 69 nM. `CS(=O)(=O)Cc1ccc(Nc2nccc(-c3c(-c4cccc(NC(=O)C5CCCCC5)c4)nn4ncccc34)n2)cc1` [GSK350559] had a Kd in the assay on FLT3 of 74 nM. As to `Cc1ccc(-c2nc(Nc3ccncc3)c3ccccc3n2)s1` [GSK189015], the Kd in the assay on ERK2 is > 10000 nM. For `O=C(Nc1n[nH]c2cc(-c3ccsc3)ccc12)C1CC1` [SB-732932], the Kd with ERK8 is 48 nM.
